# Test results taken from PMC5540273 (PLoS ONE, 2017).
# Tested on: MELK
# Conditions: concentration: 1 μM, replicates: in singlicate; n = 1
# 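Also: KINOMEscan kinase panel screen.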
row,Structure (SMILES),%Inh [%]
1,O=C(Nc1cccc(-c2nn3ncccc3c2-c2ccnc(Nc3cccc(C(F)(F)F)c3)n2)c1)c1c(F)cccc1F [GSK299495],0
2,O=C(c1ccc(-c2cc(-c3c[nH]nc3-c3ccccn3)ccn2)cc1)N1CCOCC1 [GW812171],0
3,Cc1cccc(Cn2ccn3c(=O)cc(N4CCOCC4)nc23)c1 [GSK2297542],8
4,NS(=O)(=O)c1cccc(-c2ccc3ncc(N4CCOCC4)nc3c2)c1 [GSK1535721],17
5,CCc1ccnc(/C=C/c2n[nH]c3cc(Sc4ccccc4C(=O)NC)ccc23)c1,6
6,O=c1cc(N2CCOCC2)nc2n(Cc3cccc(C(F)(F)F)c3)ccn12 [GSK2297543],4
7,COC(=O)Nc1nc2cc(Oc3ccc(NC(=O)Nc4cc(F)ccc4F)cc3)ccc2[nH]1.Cl [GW701424],10
8,NS(=O)(=O)CCc1cccc(Nc2nccc(-c3c(-c4cccc(NC(=O)c5c(F)cccc5F)c4)nn4ccccc34)n2)c1 [GSK336735],24
9,O=C(NCCNc1ccnc(Nc2ccc(F)cc2)n1)c1cc2ccccc2s1 [GSK1379874],0
10,CC(C)(C)n1cnc2c(N)ncnc21 [SKF-97359],0
11,COc1cc2c(cc1OC[C@@H](O)CO)ncc1c3ccc(C#N)cc3[nH]c21,31
12,O=C(NCCNc1ccnc(Nc2ccc(F)cc2)n1)Nc1ccccc1F [GSK1379880],0
13,Fc1ccc(-c2ncn(CCCN3CCOCC3)c2-c2ccccn2)cc1 [SB-211742],18
14,O=C(Nc1n[nH]c2cc(-c3cccc(F)c3)ccc12)C1CC1 [SB-735464],0
15,Cc1nnc(-c2ccc(C)c(-c3ccc(C(=O)Nc4ccc(NS(C)(=O)=O)cc4)cc3)c2)o1 [GW702865],10
16,CNc1ncnc2[nH]ncc12 [SKF-18355],0
17,Cc1cccc(-c2nc(-c3ccc(S(C)(=O)=O)cc3)sc2-c2ccncc2)c1,5

row,Structure (SMILES),%Inh [%]
1,Nc1nc(-c2ccc3c(N)n[nH]c3c2)cc(N2CCCC2)n1 [GSK2227430],0
2,Fc1ccc(-c2ncn(CCCN3CCOCC3)c2-c2cccnc2)cc1 [SB-211743],0
3,[2H]C([2H])(c1cccc(C(F)(F)F)c1C)n1ccn2c(=O)nc(N3CCOCC3)cc12 [GSK2336394],0
4,c1ccc(-c2cc(-c3c[nH]nc3-c3ccccn3)ccn2)cc1 [GW576604],1
5,CCc1nc(-c2cccc(C)c2)c(-c2ccnc(NCc3ccccc3)c2)s1,0
6,Cn1ccc2ncnc(Oc3ccc(NC(=O)Nc4ccncc4)c(Cl)c3)c21,0
7,COCCNC(=O)c1ccc(-c2cc(C(=O)NC3CC3)cc(F)c2C)cc1 [GW868318],0
8,O=C1NC(=O)C(N2CCc3ccccc32)=C1c1cccc(Cl)c1 [SB-408010],0
9,CN(C1=C(c2ccccc2)C(=O)NC1=O)c1ccccc1 [SB-334860],24
10,NCC(NC(=O)c1cc(-c2cn[nH]c2)c(-c2ccnc3[nH]ccc23)s1)c1ccccc1.O=C(O)C(F)(F)F.O=C(O)C(F)(F)F (stereo not shown) [GSK1325775],38
11,COc1ccc(Nc2nccc(N3CCC(NC(=O)Nc4cccc(C(C)=O)c4)C3)n2)cc1 (stereo not shown) [GSK1379731],0
12,Cn1cc(-c2ccc3c(c2)CCN3C(=O)Cc2ccccc2Cl)c2c(N)ncnc21 [GSK2608885],0
13,O=c1cc(N2CCOCC2)nc2n(Cc3cccc(F)c3)ccn12 [GSK2297430],18
14,CN(C(=O)c1ccc(-c2cc(-c3c[nH]nc3-c3ccccn3)ccn2)cc1)C1CCOCC1 [GW810083],41
15,CC(=O)Nc1ccc(COc2ccc(Nc3ccnc4cc(-c5ccccn5)ccc34)cc2)cc1.Cl [GW440148],5
16,NS(=O)(=O)c1cccc(-c2ccc3nccc(-c4cccc(S(N)(=O)=O)c4)c3c2)c1 [GW867253],0
17,N#Cc1c(N2CCOCC2)sc(-c2ccn[nH]2)c1-c1ccc(Cl)cc1,0
